# According to the supplement of paper PMC12819154, “High-throughput peptide-centric local stability assay extends protein–ligand identification to membrane proteins, tissues and bacteria” (Nature Structural & Molecular Biology, 2025):
# Compound: Nc1ncnc2c1ncn2[C@@H]1O[C@H](COP(=O)(O)OP(=O)(O)OP(=O)(O)O)[C@@H](O)[C@H]1O [adenosine 5'-triphosphate]
# Test: log2 fold change of tryptic peptide abundance, ligand vs vehicle (limited proteolysis) (log2 ratio); higher = more trypsin-susceptible (destabilized)
# Settings: ligand concentration: 5 mM; sample: E. coli desalted lysate; replicate design: treated before aliquoting
# Protocol: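 HT-PELSA: desalted E. coli K-12 BW25113 lysate (with 12 mM MgCl2) incubated with 5 mM ATP (pH 7) or water for 30 min at 25 C, then a 4 min trypsin pulse at 22 C. Peptides were quantified by DIA-MS (4 replicates). Value is the peptide log2 fold change (treated/control); negative = stabilized. Scale: negative = ligand-stabilized region.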
# 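Note: lysate desalted by size exclusion to strip endogenous ATP, peptide intensities built from DIA-NN precursor signals, and peptides missing any value discarded before comparison.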
row,Target,log2 fold change
1,"UniProt P23305 (peptide sequence: DLGLAGASLR, peptide start residue: 115)",0.488
2,"UniProt P37051 (peptide sequence: TICPDQK, peptide start residue: 11)",-0.377
3,"UniProt P14175 (peptide sequence: YIEQGLSK, peptide start residue: 24)",1.4
4,"UniProt Q46868 (peptide sequence: QVHESMPK, peptide start residue: 13)",-0.305
5,"UniProt P22634 (peptide sequence: LVDSGAAIAR, peptide start residue: 224)",0.312
6,"UniProt P14375 (peptide sequence: LNVVAIEVPSLR, peptide start residue: 302)",-1.45
7,"UniProt P55734 (peptide sequence: LRHEQIIFHCQAGKR, peptide start residue: 55)",0.948
8,"UniProt Q46925 (peptide sequence: SQFAEAQR, peptide start residue: 53)",-0.663
9,"UniProt P0AAS7 (peptide sequence: LEGWSESGAQAK, peptide start residue: 20)",-0.938
10,"UniProt P37773 (peptide sequence: IIAVLEPRSNTMK, peptide start residue: 354)",1.55
11,"UniProt P33570 (peptide sequence: AGKEEAHGAPLGEEEVALAR, peptide start residue: 254)",-0.289
12,"UniProt P45579 (peptide sequence: VAAAHAVHNGLTVLPQTEK, peptide start residue: 253)",0.992
13,"UniProt Q46851 (peptide sequence: YLNGIPQDSR, peptide start residue: 234)",-0.438
14,"UniProt P75828 (peptide sequence: YLDIINR, peptide start residue: 246)",-2.12
15,"UniProt P37675 (peptide sequence: IVDLPMKLVGHK, peptide start residue: 78)",0.735
16,"UniProt P0AC84 (peptide sequence: QINVFLR, peptide start residue: 212)",0.46
17,"UniProt P21170 (peptide sequence: TLLTQFR, peptide start residue: 619)",0.611
18,"UniProt Q46855 (peptide sequence: VGYESASQFSR, peptide start residue: 285)",0.235
19,"UniProt P17169 (peptide sequence: LKSNIEEVR, peptide start residue: 530)",-0.459
20,"UniProt P0AFI5 (peptide sequence: YTHFADASR, peptide start residue: 264)",-0.35

row,Target,log2 fold change
1,"UniProt P0AEE1 (peptide sequence: AIELKGHK, peptide start residue: 121)",0.899
2,"UniProt P36938 (peptide sequence: FMHLDKDGAIR, peptide start residue: 268)",-0.898
3,"UniProt P51024 (peptide sequence: QLIEMNR, peptide start residue: 75)",-0.359
4,"UniProt P25535 (peptide sequence: LADTLPGVKPQLIR, peptide start residue: 374)",0.527
5,"UniProt P15005 (peptide sequence: LAYLLTGEK, peptide start residue: 214)",-1.01
6,"UniProt P0AD19 (peptide sequence: GLAMGTASHALGTAR, peptide start residue: 178)",-0.978
7,"UniProt P37326 (peptide sequence: YNPAPDLADAMK, peptide start residue: 179)",-0.342
8,"UniProt P17117 (peptide sequence: ESRPFILDYLHK, peptide start residue: 223)",1.13
9,"UniProt P23331 (peptide sequence: TVVYTAEIDDR, peptide start residue: 33)",-1.64
10,"UniProt P0ACX3 (peptide sequence: NLGVEEVVAK, peptide start residue: 75)",0.583
11,"UniProt P76502 (peptide sequence: VLVSPFLR, peptide start residue: 48)",0.397
12,"UniProt P00888 (peptide sequence: LLVVCGPCSIHDPETALEYARR, peptide start residue: 55)",0.547
13,"UniProt P30844 (peptide sequence: NLVENAHR, peptide start residue: 260)",-1.02
14,"UniProt P42603 (peptide sequence: TPSAVDER, peptide start residue: 175)",-0.551
15,"UniProt P77783 (peptide sequence: MNHPDRLK, peptide start residue: 109)",-0.483
16,"UniProt P21645 (peptide sequence: KTAALVMNIDDMSKR, peptide start residue: 315)",-0.565
17,"UniProt P04993 (peptide sequence: YLDLLQAR, peptide start residue: 418)",-1.02
18,"UniProt P23841 (peptide sequence: LNMSQPPLSIHIK, peptide start residue: 31)",-0.876
19,"UniProt P77306 (peptide sequence: TLSPEDLR, peptide start residue: 123)",0.57
20,"UniProt P52101 (peptide sequence: AMIFEPFFQGSHQR, peptide start residue: 414)",0.36
